Measurements published in PubChem BioAssay (EPA / NIEHS).
Inconclusive results are not listed. Calls of active or inactive are those of the source. How the source made its calls, unless noted: active means hit-call score of the fitted dose curve at least 0.9, where 1 is the maximum; inactive means score below 0.9.

Assays:
[1] = target: Paired box protein Pax-6 (Homo sapiens) (UniProt P26367); assay: ATG_Pax6_CIS: Attagene CIS-FACTORIAL HepG2 Assay for human Paired Box 6 (PAX6) (AID 2282956); settings: HepG2 CIS-FACTORIAL PAX6 reporter transcription, RNA readout; actives raise or lower the signal
Chain of Paired box protein Pax-6 (Homo sapiens) (P26367 whole entry, looked up): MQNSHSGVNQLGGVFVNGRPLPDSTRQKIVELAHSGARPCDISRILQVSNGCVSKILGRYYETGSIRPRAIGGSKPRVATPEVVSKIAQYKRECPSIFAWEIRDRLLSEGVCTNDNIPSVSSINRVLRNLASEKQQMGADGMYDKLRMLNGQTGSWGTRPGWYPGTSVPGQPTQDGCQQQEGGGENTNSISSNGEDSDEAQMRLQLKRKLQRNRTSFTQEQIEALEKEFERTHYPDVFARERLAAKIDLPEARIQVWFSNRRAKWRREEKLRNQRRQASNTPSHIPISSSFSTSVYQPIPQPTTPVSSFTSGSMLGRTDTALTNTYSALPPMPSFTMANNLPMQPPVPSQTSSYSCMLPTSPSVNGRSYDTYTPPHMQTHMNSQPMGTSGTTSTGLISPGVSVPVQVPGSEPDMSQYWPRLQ
In short: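 HepG2 cells transiently transfected with cis-promoter-driven multiplexed reporter units sensing endogenous transcription factor activity; 24 h chemical exposure. Reporter mRNA quantified by RT-PCR, 6-FAM labelling, HpaI digestion and capillary electrophoresis; bidirectional fit versus DMSO baseline.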

[2] = ATG_PPRE_CIS: Attagene CIS-FACTORIAL HepG2 Assay for human Peroxisome Proliferator-activated Response Element (PPRE) (AID 2282958); settings: HepG2 PPRE cis-element reporter, Attagene transcription factor profiling; actives raise or lower the signal
In short: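 Transcript-level reporter induction in transfected HepG2 cells after 24 h chemical exposure, quantified by fluorescence from RT-PCR products separated by capillary electrophoresis.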

[3] = ATG_RORE_CIS: Attagene CIS-FACTORIAL HepG2 Assay for human RAR-related Orphan Receptor Element (RORE) (AID 2282959); settings: HepG2 Attagene cis-factorial RORE reporter, mRNA; actives raise or lower the signal
In short: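 Multiplexed reporter assay measuring mRNA induction from a cis promoter element in transiently transfected HepG2 cells after 24 h treatment. Detection via RT-PCR and capillary electrophoresis fluorescence; DMSO serves as baseline.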

[4] = ATG_Sox_CIS: Attagene CIS-FACTORIAL HepG2 Assay for human SRY-box transcription factor (SOX) (AID 2282960); settings: HepG2 Attagene cis-factorial SOX reporter, mRNA; actives raise or lower the signal
In short: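 Cells were transfected with reporter constructs under cis-regulatory promoters, then exposed to chemicals for 24 h. Reporter transcripts were quantified by fluorescence after RT-PCR and capillary electrophoresis; activity was fitted in both directions against DMSO.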

[5] = target: Transcription factor Sp1 (Homo sapiens) (UniProt P08047); assay: ATG_Sp1_CIS: Attagene CIS-FACTORIAL HepG2 Assay for human Specificity Protein 1 (Sp1) (AID 2282961); settings: HepG2 Sp1 cis-reporter transcription, actives raise or lower the signal
Chain of Transcription factor Sp1 (Homo sapiens) (P08047 whole entry, looked up): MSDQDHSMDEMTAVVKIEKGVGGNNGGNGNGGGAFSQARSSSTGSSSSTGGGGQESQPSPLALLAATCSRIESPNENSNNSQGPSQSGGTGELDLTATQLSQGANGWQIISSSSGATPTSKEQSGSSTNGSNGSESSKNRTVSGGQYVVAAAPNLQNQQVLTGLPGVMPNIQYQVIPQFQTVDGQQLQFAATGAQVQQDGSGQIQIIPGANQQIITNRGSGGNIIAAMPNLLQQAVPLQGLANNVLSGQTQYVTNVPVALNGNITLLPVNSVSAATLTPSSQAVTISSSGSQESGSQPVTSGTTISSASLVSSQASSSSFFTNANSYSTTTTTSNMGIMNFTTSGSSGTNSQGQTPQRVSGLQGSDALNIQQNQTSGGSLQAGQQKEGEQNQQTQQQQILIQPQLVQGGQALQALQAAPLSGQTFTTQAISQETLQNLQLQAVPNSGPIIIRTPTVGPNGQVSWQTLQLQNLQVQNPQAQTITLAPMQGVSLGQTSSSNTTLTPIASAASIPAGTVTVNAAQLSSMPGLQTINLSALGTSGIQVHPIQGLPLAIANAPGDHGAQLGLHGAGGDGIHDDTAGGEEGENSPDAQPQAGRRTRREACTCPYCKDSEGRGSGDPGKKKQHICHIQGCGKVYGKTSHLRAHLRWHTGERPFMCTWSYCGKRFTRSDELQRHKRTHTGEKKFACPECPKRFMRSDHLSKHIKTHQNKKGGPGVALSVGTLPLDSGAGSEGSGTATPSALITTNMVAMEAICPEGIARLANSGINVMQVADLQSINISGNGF
In short: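 Measures mRNA induction of an Sp1-linked reporter in HepG2 cells 24 h post-dosing. Multiplexed reporters read by RT-PCR and capillary electrophoresis; DMSO serves as negative control and baseline.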

[6] = ATG_SREBP_CIS: Attagene CIS-FACTORIAL HepG2 Assay for human Sterol Regulatory Element Binding (SREBP) (AID 2282962); settings: HepG2 Attagene cis-factorial SREBP reporter, mRNA; actives raise or lower the signal
In short: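 HepG2 cells transiently transfected with multiplexed cis-promoter reporter units sensing endogenous transcription factors; reporter mRNA measured 24 h after dosing by RT-PCR, 6-FAM labeling, HpaI digestion and capillary electrophoresis. Bidirectional fit versus DMSO.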

[7] = target: Signal transducer and activator of transcription 3 (Homo sapiens) (UniProt P40763); assay: ATG_STAT3_CIS: Attagene CIS-FACTORIAL HepG2 Assay for human Signal Transducer and Activator of Transcription 3 (STAT3) (AID 2282963); settings: HepG2, Attagene cis-factorial STAT3 reporter transcription; actives raise or lower the signal
Chain of Signal transducer and activator of transcription 3 (Homo sapiens) (P40763 whole entry, looked up): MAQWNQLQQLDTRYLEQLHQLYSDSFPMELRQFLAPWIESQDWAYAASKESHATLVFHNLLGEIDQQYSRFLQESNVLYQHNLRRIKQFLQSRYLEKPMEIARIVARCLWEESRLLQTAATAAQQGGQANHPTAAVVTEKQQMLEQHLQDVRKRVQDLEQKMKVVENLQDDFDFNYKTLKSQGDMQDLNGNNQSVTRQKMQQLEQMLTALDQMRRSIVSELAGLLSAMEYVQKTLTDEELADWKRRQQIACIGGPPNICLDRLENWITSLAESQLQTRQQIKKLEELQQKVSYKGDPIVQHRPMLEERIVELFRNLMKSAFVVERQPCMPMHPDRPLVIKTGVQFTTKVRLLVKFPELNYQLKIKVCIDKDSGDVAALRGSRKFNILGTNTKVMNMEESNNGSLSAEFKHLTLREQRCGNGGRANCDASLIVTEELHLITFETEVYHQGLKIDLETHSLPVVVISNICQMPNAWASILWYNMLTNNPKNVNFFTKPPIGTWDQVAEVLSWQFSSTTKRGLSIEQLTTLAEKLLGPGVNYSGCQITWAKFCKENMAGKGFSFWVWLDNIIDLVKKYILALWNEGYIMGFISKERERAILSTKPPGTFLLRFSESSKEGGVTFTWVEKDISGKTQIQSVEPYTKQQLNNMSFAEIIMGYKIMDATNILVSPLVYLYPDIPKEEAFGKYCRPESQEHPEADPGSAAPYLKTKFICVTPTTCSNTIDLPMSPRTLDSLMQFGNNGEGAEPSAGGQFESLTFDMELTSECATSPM
In short: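 After a 24 h compound incubation, total RNA from MRTU-transfected HepG2 cells was converted to cDNA and reporter sequences PCR-amplified, labelled and profiled by capillary electrophoresis. Gain and loss of signal were referenced to DMSO.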

[8] = ATG_TA_CIS: Attagene CIS-FACTORIAL HepG2 Assay for human TA Basal Promoter (AID 2282964); settings: HepG2 Attagene CIS-factorial TA basal promoter reporter; actives raise or lower the signal
In short: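 Transfected HepG2, 24 h compound exposure; RNA → RT-PCR → FAM primer extension → HpaI cut → CE fluorescence. Gain/loss-of-signal fitted against DMSO negative control. Background-control readout.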

[9] = ATG_TCF_b_cat_CIS: Attagene CIS-FACTORIAL HepG2 Assay for human T-Cell-Factor with beta-catenin (TCF/b-cat) (AID 2282965); settings: HepG2 TCF/beta-catenin cis-reporter transcription, actives raise or lower the signal
In short: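 Endogenous transcription factor activity is captured through cis-promoter reporter constructs transiently introduced into human HepG2 liver cells. Induced reporter mRNA is measured after 24 h and fitted bidirectionally relative to DMSO.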

[10] = ATG_TAL_CIS: Attagene CIS-FACTORIAL HepG2 Assay for human TAL Basal Promoter (AID 2282966); settings: HepG2 Attagene cis-factorial TAL promoter reporter; actives raise or lower the signal;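 further: background control endpoint measuring basal TAL promoter reporter mRNA not a specific factor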
In short: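 Fluorescence of labelled reporter cDNA fragments, resolved by capillary electrophoresis, gave the readout. Human HepG2 liver cells carried transiently transfected cis-element reporter units and were treated for 24 hours; activity was fitted bidirectionally against DMSO.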

[11] = ATG_TGFb_CIS: Attagene CIS-FACTORIAL HepG2 Assay for human Transforming Growth Factor (TGF) (AID 2282967); settings: HepG2 Attagene CIS TGFb reporter, mRNA transcription; actives raise or lower the signal
In short: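 Readout: fluorescently labeled reporter cDNA fragments resolved by capillary electrophoresis after RT-PCR. Transfected HepG2 cells dosed for 24 h; endogenous TF activity at TGFB1-linked cis element; gain or loss fitted relative to DMSO.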

[12] = ATG_VDRE_CIS: Attagene CIS-FACTORIAL HepG2 Assay for human Vitamin D Receptor Element (VDRE) (AID 2282968); settings: HepG2 VDRE cis-reporter transcription, actives raise or lower the signal
In short: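 In transiently transfected HepG2 liver cells, gain or loss of reporter mRNA after 24 h exposure is scored relative to DMSO, using fluorescence detection by capillary electrophoresis of RT-PCR products.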

[13] = target: Nuclear receptor subfamily 1 group I member 3 (Homo sapiens) (UniProt Q14994); assay: ATG_CAR_TRANS: Attagene TRANS-FACTORIAL HepG2 Assay for human Constitutive Androstane Receptor (CAR) (AID 2282969; active means hit-call score of the fitted dose curve at least 0.9, where 1 is the maximum;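 further: activators raise reporter mRNA above DMSO so AC50 marks induction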); settings: HepG2 Attagene TRANS-FACTORIAL CAR reporter
Chain of Nuclear receptor subfamily 1 group I member 3 (Homo sapiens) (Q14994 whole entry, looked up, the tested form may be a part): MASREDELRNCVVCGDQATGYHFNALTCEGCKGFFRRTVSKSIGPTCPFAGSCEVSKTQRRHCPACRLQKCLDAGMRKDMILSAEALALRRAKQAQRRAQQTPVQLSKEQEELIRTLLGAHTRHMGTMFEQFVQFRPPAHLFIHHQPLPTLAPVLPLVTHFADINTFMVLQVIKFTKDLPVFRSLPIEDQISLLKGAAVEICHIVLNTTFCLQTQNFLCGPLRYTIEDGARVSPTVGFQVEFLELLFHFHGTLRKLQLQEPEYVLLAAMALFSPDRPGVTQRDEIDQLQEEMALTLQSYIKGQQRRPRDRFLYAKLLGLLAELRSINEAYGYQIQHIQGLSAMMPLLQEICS
In short: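 Readout is reporter mRNA induction, quantified by fluorescent primer extension and capillary electrophoresis after RT-PCR. Cells were HepG2 transiently carrying chimeric NR-Gal4 constructs with GAL4-UAS reporters, treated for 24 h; activity scored upward from DMSO.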

[14] = target: Estrogen receptor (Homo sapiens) (UniProt P03372); assay: ATG_ERa_TRANS: Attagene TRANS-FACTORIAL HepG2 Assay for human Estrogen Receptor alpha (ERa) (AID 2282970; active means hit-call score of the fitted dose curve at least 0.9, where 1 is the maximum); settings: HepG2 Attagene TRANS ERa GAL4 reporter, mRNA
Chain of Estrogen receptor (Homo sapiens) (P03372 whole entry, looked up, the tested form may be a part): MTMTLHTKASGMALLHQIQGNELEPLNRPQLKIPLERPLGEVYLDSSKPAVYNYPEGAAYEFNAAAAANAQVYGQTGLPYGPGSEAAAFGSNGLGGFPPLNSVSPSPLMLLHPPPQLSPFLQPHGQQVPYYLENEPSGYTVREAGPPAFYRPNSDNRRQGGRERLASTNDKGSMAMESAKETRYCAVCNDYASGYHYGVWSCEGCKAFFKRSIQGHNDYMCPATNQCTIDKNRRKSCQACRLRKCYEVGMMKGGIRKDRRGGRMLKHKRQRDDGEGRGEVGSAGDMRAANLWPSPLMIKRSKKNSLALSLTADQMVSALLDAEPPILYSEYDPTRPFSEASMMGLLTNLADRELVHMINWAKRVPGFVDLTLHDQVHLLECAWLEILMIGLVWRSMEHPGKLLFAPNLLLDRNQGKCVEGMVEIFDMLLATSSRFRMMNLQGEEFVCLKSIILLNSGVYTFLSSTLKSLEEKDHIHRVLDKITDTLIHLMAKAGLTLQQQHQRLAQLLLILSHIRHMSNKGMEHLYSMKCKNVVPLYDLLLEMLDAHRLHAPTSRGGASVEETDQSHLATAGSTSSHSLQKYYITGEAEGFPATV
In short: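 Human liver HepG2, transient transfection of multiple GAL4-UAS reporter units; TRANS format (exogenous NR-Gal4 chimera). 24 h dosing. Readout: reporter mRNA, RT-PCR, 6-FAM primer extension, HpaI digest, capillary electrophoresis. Positive direction vs DMSO.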

[15] = target: X-box-binding protein 1 (Homo sapiens) (UniProt P17861); assay: ATG_Xbp1_CIS: Attagene CIS-FACTORIAL HepG2 Assay for human X-box Binding Protein 1 (XBP1) (AID 2282972); settings: HepG2 XBP1 cis-element reporter, Attagene multiplex; actives raise or lower the signal
Chain of X-box-binding protein 1 (Homo sapiens) (P17861 whole entry, looked up): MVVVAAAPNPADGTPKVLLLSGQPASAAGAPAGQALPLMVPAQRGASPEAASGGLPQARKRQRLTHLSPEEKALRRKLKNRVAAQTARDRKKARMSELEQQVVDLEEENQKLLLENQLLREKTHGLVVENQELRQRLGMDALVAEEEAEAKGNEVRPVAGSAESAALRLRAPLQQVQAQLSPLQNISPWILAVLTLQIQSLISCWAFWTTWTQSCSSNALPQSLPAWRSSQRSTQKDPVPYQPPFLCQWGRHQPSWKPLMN
In short: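 HepG2 cells transiently transfected with multiple cis-element reporter units report endogenous TF activity; 24 h exposure, then reporter mRNA measured by RT-PCR, 6-FAM labelling, HpaI digestion and capillary electrophoresis. Bidirectional fitting versus DMSO.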

[16] = ATG_PXRE_CIS: Attagene CIS-FACTORIAL HepG2 Assay for human Pregnane X Receptor Element (PXRE) (AID 2282957); settings: HepG2 Attagene CIS-FACTORIAL PXRE reporter, mRNA; actives raise or lower the signal
In short: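 Transfect HepG2 with MRTUs (cis promoter elements); dose chemical, incubate 24 h; isolate RNA, RT with oligo(dT), PCR, 6-FAM label, HpaI cut, CE. Gain/loss fit vs DMSO.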

[17] = ATG_M_19_TRANS: Attagene TRANS-FACTORIAL HepG2 Assay for M19 Transcription Factor (Internal Marker) (AID 2282974; active means hit-call score of the fitted dose curve at least 0.9, where 1 is the maximum); settings: HepG2 Attagene TRANS-FACTORIAL M19 internal marker reporter
In short: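 After transfection of HepG2 with GAL4-UAS-driven reporter constructs, cells are dosed for 24 h. Total RNA is reverse-transcribed, reporter sequences PCR-amplified and labelled, then HpaI-digested and sized by capillary electrophoresis.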

[18] = ATG_GAL4_TRANS: Attagene TRANS-FACTORIAL HepG2 Assay for GAL4 (Internal Marker) (AID 2282976; active means hit-call score of the fitted dose curve at least 0.9, where 1 is the maximum); settings: HepG2 Attagene TRANS GAL4 internal marker reporter
In short: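 First, HepG2 cells were transfected with reporter units under GAL4-UAS control. Next, they were treated with chemical for 24 h. Finally, RNA was reverse-transcribed, PCR-amplified, FAM-labelled and resolved by capillary electrophoresis, with induction scored against DMSO.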

Measured: AC50

Cc1ccc(N)cc1O
inactive: [1] | [2] | [3] | [4] | [5] | [6] | [7] | [8] | [9] | [10] | [11] | [12] | [13] | [14] | [15]

Cc1ccc(C)c(O)c1
inactive: [1] | [16] | [2] | [3] | [4] | [5] | [6] | [7] | [8] | [9] | [10] | [11] | [13] | [15]

CCCCCCCCCCCCCCCO
inactive: [1] | [16] | [2] | [3] | [4] | [5] | [6] | [7] | [8] | [9] | [10] | [11] | [15]

C[C@](N)(Cc1ccc(O)c(O)c1)C(=O)O
inactive: [1] | [16] | [4] | [5] | [6] | [7] | [8] | [9] | [10] | [11] | [12] | [13] | [15]

O=C(O)CCN(C1(C(=O)NO)CCCC1)S(=O)(=O)c1ccc(Oc2ccc(F)cc2)cc1
inactive: [1] | [16] | [2] | [4] | [5] | [6] | [7] | [8] | [9] | [10] | [11] | [12] | [13] | [15] | [17]

CCn1nc(Cc2ccccc2)cc1C1CCN(C[C@H]2C[C@H](N(C)[C@@H](C(=O)O)C(C)C)C[C@@H]2c2cccc(F)c2)CC1
inactive: [1] | [16] | [2] | [3] | [4] | [5] | [7] | [8] | [10] | [11] | [14] | [15] | [17] | [18]
active: [6] 26.9 µM | [9] 100 µM

CCCCCCCCO
inactive: [1] | [16] | [2] | [3] | [4] | [5] | [6] | [7] | [8] | [10] | [11] | [12] | [14] | [15] | [17] | [18]
active: [9] 20.5 µM

O=c1n(CC2CO2)c(=O)n(CC2CO2)c(=O)n1CC1CO1 (stereo not drawn)
active: [1] 59.6 µM | [16] 21.3 µM | [3] 65.3 µM | [4] 65.2 µM | [5] 17.1 µM | [15] 74.9 µM
inactive: [2] | [6] | [7] | [8] | [9] | [10] | [11] | [13] | [14]
